The values below come from PubChem BioAssay (NCI).

Compounds without any hit were thinned out: in the full panel of roughly 79,000, 15% have a hit. Unmarked numbers belong to inactive results. Activity calls are given as the source filed them. Rule as the data show it: active = growth inhibition above about 70%; inactive = the rest.

The nature of assay [1]: NCI Yeast Anticancer Drug Screen. Data for the rad50 strain (AID 155).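 Also: 0% = growth of vehicle-only cultures of the same strain.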 The following applies: S. cerevisiae rad50 strain growth inhibition, hits give high values. In short, it runs like this:
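Compounds were tested on a yeast strain with an engineered DNA damage repair alteration; the reported value is growth inhibition normalised to vehicle treatment.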

The nature of assay [2]: NCI Yeast Anticancer Drug Screen. Data for the mec2-1 strain (AID 157). The following applies: S. cerevisiae mec2-1 strain, hits give high values. In short, it runs like this:
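Yeast mec2-1 mutant treated with compound. Readout: growth inhibition vs vehicle controls.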

Assay [3] can be described thus: NCI Yeast Anticancer Drug Screen. Data for the sgs1 mgt1 strain (AID 161).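 Also: 0% = growth of cultures given vehicle only.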 To be noted: S. cerevisiae sgs1 mgt1 strain, hits give high values. In short, it runs like this: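 Inhibition of yeast growth, normalised to vehicle-treated controls, is reported for a strain bearing genetic alterations in DNA damage repair.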
Assay [4] in a line: NCI Yeast Anticancer Drug Screen. Data for the cln2 rad14 strain (AID 165).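 Also: 0% = growth equal to vehicle treated cultures.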 The following applies: S. cerevisiae cln2 rad14 strain, hits give high values. A digest of the protocol:
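cln2 rad14 yeast strain; compound exposure; growth inhibition read vs vehicle controls.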

A short description of assay [5]: NCI Yeast Anticancer Drug Screen. Data for the bub3 strain (AID 167). To be noted: S. cerevisiae bub3 mutant strain, hits give high values. In short, it runs like this:
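Growth of a checkpoint-deficient yeast mutant is measured after compound exposure. Values represent inhibition relative to vehicle.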

A short description of assay [6]: NCI Yeast Anticancer Drug Screen. Data for the mlh1 rad18 strain (AID 175). To be noted: S. cerevisiae mlh1 rad18 strain growth inhibition, hits give high values. In short, it runs like this: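 Yeast w/ defined DNA-repair lesions; compound exposure; growth vs vehicle controls → % inhibition.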
[7] abbreviates: at 5.0 µM (retest, dose inferred, filed as 0.5).
[8] abbreviates: at 50.0 µM (retest, dose inferred, filed as 5.0).

`O=C1c2ccccc2SCC12OC2c1ccc(Cl)cc1` (stereo not given): the growth inhibition was 9% in assay [1] (setting [7]); 85% (active) in assay [1] (setting [8]); 95% (active) in assay [1] (at 50.0 µM); 4% in assay [2] (setting [7]); 88% (active) in assay [2] (setting [8]); 93.5% (active) in assay [2] (at 50.0 µM). The growth inhibition is 16% in assay [3] (setting [7]); 92% (active) in assay [3] (setting [8]); 95.5% (active) in assay [3] (at 50.0 µM); 1% in assay [4] (setting [7]); 87% (active) in assay [4] (setting [8]); 92% (active) in assay [4] (at 50.0 µM). The growth inhibition was 21% in assay [5] (setting [7]); 91% (active) in assay [5] (setting [8]); 94.9% (active) in assay [5] (at 50.0 µM); 12% in assay [6] (setting [7]); 91% (active) in assay [6] (setting [8]); 95.1% (active) in assay [6] (at 50.0 µM).

Take `C[Si](C)(CCC(=O)O)O[Si](C)(C)CCC(=O)O`: the growth inhibition was -6% in assay [1] (setting [7]); 91% (active) in assay [1] (setting [8]); 99.5% (active) in assay [1] (at 50.0 µM); -4% in assay [2] (setting [7]); 92% (active) in assay [2] (setting [8]); 99.7% (active) in assay [2] (at 50.0 µM). The growth inhibition in assay [3] (setting [7]) is -6%; in assay [3] (setting [8]), 91% (active); in assay [3] (at 50.0 µM), 99.5% (active); in assay [4] (setting [7]), -1%; in assay [4] (setting [8]), 59%; in assay [4] (at 50.0 µM) it was 98.2% (active). The growth inhibition in assay [5] (setting [7]) is -9%; in assay [5] (setting [8]) it was 99% (active); in assay [5] (at 50.0 µM), 99.5% (active); in assay [6] (setting [7]), -1%; in assay [6] (setting [8]), 68%; in assay [6] (at 50.0 µM), 99.2% (active).

On to `O=C1/C(=C(/Br)I)c2ccccc2-c2ccccc21`, for which the growth inhibition in assay [1] (setting [7]) is 98% (active); in assay [1] (setting [8]), 87% (active); in assay [1] (at 50.0 µM), 7.85%; in assay [2] (setting [7]) it was 99% (active); in assay [2] (setting [8]), 91% (active); in assay [2] (at 50.0 µM), 58.9%. Also, the growth inhibition in assay [3] (setting [7]) was 96% (active); in assay [3] (setting [8]) it was 94% (active); in assay [3] (at 50.0 µM) it was 64.3%; in assay [4] (setting [7]), 53%; in assay [4] (setting [8]), 90% (active); in assay [4] (at 50.0 µM) it was 44%. The growth inhibition is 99% (active) in assay [5] (setting [7]); 89% (active) in assay [5] (setting [8]); 75.7% (active) in assay [5] (at 50.0 µM); 99% (active) in assay [6] (setting [7]); 88% (active) in assay [6] (setting [8]); 59% in assay [6] (at 50.0 µM).

As to `C#CCN(N=O)C(=O)NCCCC(NC(C)=O)C(=O)NCc1ccccc1` (stereo not given), the growth inhibition is -4% in assay [1] (setting [7]); 19% in assay [1] (setting [8]); 78.9% (active) in assay [1] (at 50.0 µM); -26% in assay [2] (setting [7]); -10% in assay [2] (setting [8]); -5.35% in assay [2] (at 50.0 µM). In addition, the growth inhibition in assay [3] (setting [7]) is 3%; in assay [3] (setting [8]) it was 36%; in assay [3] (at 50.0 µM) it was 43.6%; in assay [4] (setting [7]), -8%; in assay [4] (setting [8]), 12%; in assay [4] (at 50.0 µM), 27.1%. The growth inhibition in assay [5] (setting [7]) was 6%; in assay [5] (setting [8]), 26%; in assay [5] (at 50.0 µM), -13.6%; in assay [6] (setting [7]), -2%; in assay [6] (setting [8]), 42%; in assay [6] (at 50.0 µM), 25.8%.

With `CC(CO)(CO)N=Cc1cc(I)cc(I)c1O`, the growth inhibition in assay [1] (setting [7]) was 91% (active); in assay [1] (setting [8]), 100% (active); in assay [1] (at 50.0 µM), 99.6% (active); in assay [2] (setting [7]) it was 97% (active); in assay [2] (setting [8]), 100% (active); in assay [2] (at 50.0 µM), 99.6% (active). The growth inhibition in assay [3] (setting [7]) is 86% (active); in assay [3] (setting [8]), 99% (active); in assay [3] (at 50.0 µM) it was 99.7% (active); in assay [4] (setting [7]), 87% (active); in assay [4] (setting [8]), 99% (active); in assay [4] (at 50.0 µM), 99.4% (active). Moreover, the growth inhibition in assay [5] (setting [7]) was 86% (active); in assay [5] (setting [8]), 100% (active); in assay [5] (at 50.0 µM) it was 99.5% (active); in assay [6] (setting [7]) it was 98% (active); in assay [6] (setting [8]), 100% (active); in assay [6] (at 50.0 µM), 99.6% (active).

As to `COc1ccc(OC2OC(COC(c3ccccc3)(c3ccc(OC)cc3)c3ccc(OC)cc3)C(O)C(O)C2O)cc1` (stereo not given), the growth inhibition is 4% in assay [1] (setting [7]); 98% (active) in assay [1] (setting [8]); 97.5% (active) in assay [1] (at 50.0 µM); -10% in assay [2] (setting [7]); 98% (active) in assay [2] (setting [8]); 97% (active) in assay [2] (at 50.0 µM). Besides, the growth inhibition in assay [3] (setting [7]) was 9%; in assay [3] (setting [8]), 69%; in assay [3] (at 50.0 µM), 98.1% (active); in assay [4] (setting [7]) it was 11%; in assay [4] (setting [8]), 98% (active); in assay [4] (at 50.0 µM) it was 97.6% (active). The growth inhibition was 4% in assay [5] (setting [7]); 99% (active) in assay [5] (setting [8]); 95.5% (active) in assay [5] (at 50.0 µM); -11% in assay [6] (setting [7]); 98% (active) in assay [6] (setting [8]); 96.7% (active) in assay [6] (at 50.0 µM).

For the compound `C=CNC(=O)Oc1ccccc1`, the growth inhibition in assay [1] (setting [7]) is -128%; in assay [1] (setting [8]) it was -156%; in assay [1] (at 50.0 µM), -9.95%; in assay [2] (setting [7]) it was -35%; in assay [2] (setting [8]) it was -59%; in assay [2] (at 50.0 µM) it was 30.2%. Moreover, the growth inhibition is -47% in assay [3] (setting [7]); -62% in assay [3] (setting [8]); 12.7% in assay [3] (at 50.0 µM); -57% in assay [4] (setting [7]); -73% in assay [4] (setting [8]); 44% in assay [4] (at 50.0 µM). Also, the growth inhibition in assay [5] (setting [7]) was -64%; in assay [5] (setting [8]), -81%; in assay [5] (at 50.0 µM), -3%; in assay [6] (setting [7]), -121%; in assay [6] (setting [8]), -130%; in assay [6] (at 50.0 µM), 6.25%.

In the case of `COC1/C=C\C=C(/C)C(=O)Nc2cc3nc4cc(Br)ccc4oc-3c(c2=O)CC(C)CC(OC)C(O)C(C)/C=C(\C)C1OC(N)=O` (stereo not given), the growth inhibition is 54% in assay [1] (setting [7]); 95% (active) in assay [1] (setting [8]); 90.2% (active) in assay [1] (at 50.0 µM); 81% (active) in assay [2] (setting [7]); 96% (active) in assay [2] (setting [8]); 92% (active) in assay [2] (at 50.0 µM). In addition, the growth inhibition is 46% in assay [3] (setting [7]); 94% (active) in assay [3] (setting [8]); 89.9% (active) in assay [3] (at 50.0 µM); 50% in assay [4] (setting [7]); 96% (active) in assay [4] (setting [8]); 83.2% (active) in assay [4] (at 50.0 µM). Also, the growth inhibition in assay [5] (setting [7]) was 79% (active); in assay [5] (setting [8]), 96% (active); in assay [5] (at 50.0 µM), 91.8% (active); in assay [6] (setting [7]) it was 81% (active); in assay [6] (setting [8]), 95% (active); in assay [6] (at 50.0 µM), 89.4% (active).

Turning to `CCOC1NC(=S)N(C2CCCCC2)C1(C)C` (stereo not given), the growth inhibition in assay [1] (setting [7]) was -2%; in assay [1] (setting [8]), 10%; in assay [1] (at 50.0 µM), 10.8%; in assay [2] (setting [7]), -2%; in assay [2] (setting [8]) it was 3%; in assay [2] (at 50.0 µM), 1.1%. Also, the growth inhibition in assay [3] (setting [7]) is -1%; in assay [3] (setting [8]) it was 11%; in assay [3] (at 50.0 µM) it was 11.8%; in assay [4] (setting [7]), -2%; in assay [4] (setting [8]), -11%; in assay [4] (at 50.0 µM), 75.6% (active). Also, the growth inhibition in assay [5] (setting [7]) is -2%; in assay [5] (setting [8]) it was -9%; in assay [5] (at 50.0 µM), -19%; in assay [6] (setting [7]), -6%; in assay [6] (setting [8]), 1%; in assay [6] (at 50.0 µM), 16.6%.

Consider `COc1cc2c(cc1O)CCN[C@@]21CS[C@H]2c3c(OC(C)=O)c(C)c4c(c3C(COC1=O)N1C2C2c3c(cc(C)c(OC)c3O)CC([C@@H]1O)N2C)OCO4` (stereo not given in full), for which the growth inhibition was 98% (active) in assay [1] (setting [7]); 99% (active) in assay [1] (setting [8]); 92.7% (active) in assay [1] (at 50.0 µM); 99% (active) in assay [2] (setting [7]); 99% (active) in assay [2] (setting [8]); 94% (active) in assay [2] (at 50.0 µM). Moreover, the growth inhibition in assay [3] (setting [7]) was 99% (active); in assay [3] (setting [8]), 99% (active); in assay [3] (at 50.0 µM) it was 93.4% (active); in assay [4] (setting [7]), 99% (active); in assay [4] (setting [8]), 99% (active); in assay [4] (at 50.0 µM), 91.6% (active). Moreover, the growth inhibition in assay [5] (setting [7]) is 99% (active); in assay [5] (setting [8]), 99% (active); in assay [5] (at 50.0 µM) it was 93.2% (active); in assay [6] (setting [7]) it was 99% (active); in assay [6] (setting [8]) it was 99% (active); in assay [6] (at 50.0 µM), 92% (active).
